Compound activity as filed in PubChem.
Many of the other results were omitted from the sample, so hits are more common in it than they were.
Tgondii IFNg: blocks Toxoplasma gondii growth in the presence of IFN-gamma; Toxoplasma gondii growth in IFN-gamma-treated host cells; stronger effect = lower value; activity change, negative = inhibition, % (test concentration not listed); actives 3.8% (n = 69,000); AID 1259416; in the data active means activity change below about -70%, passing the limit was not always enough;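 further: host cells are HeLa cells infected with Toxoplasma gondii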
* hit, by the source's call; i = inactive; ! = a repeat was not active.

SMILES	Tgondii IFNg
CC(=O)N1CCc2cc(NC(=O)C3=NN(C4CCS(=O)(=O)C4)C(=O)CC3)ccc21 (stereo not given)	-2
COc1ccc(CNc2n[nH]c(=S)s2)cc1	408
COc1ccc(-n2c(=O)c(C(=O)NC3CCCC3)c(O)c3cccnc32)cc1	29
CN1CCN(CCn2cnc(-c3ccccc3)c2-c2cnc[nH]2)CC1	-2
COc1cc2c(cc1NS(C)(=O)=O)C(c1ccncc1F)CC(=O)N2 (stereo not given)	13
C[C@@H]1CN([C@H](C)CO)C(=O)c2cc(N(C)C)ccc2O[C@H]1CN(C)Cc1ccc(Oc2ccccc2)cc1	60
Cc1cc(C)cc(S(=O)(=O)N2CCC3(CC2)NCCN=C3NCc2ccc(C(F)(F)F)cc2)c1	-52
COc1cccc(-c2nn(-c3ccccc3)cc2CN(C)Cc2cccnc2)c1	10
COc1cc(C(=O)OCCCN2CCCN(CCCOC(=O)c3cc(OC)c(OC)c(OC)c3)CC2)cc(OC)c1OC	-7
COc1ccc(NC(=O)c2nnn(Cc3nc(-c4ccc(C)cc4)oc3C)c2C)cc1	-95*
COc1ccc(C(=O)N2CCc3c([nH]c4ccccc34)C2c2ccc(F)cc2)cc1 (stereo not given)	-130*
CC1CCN(S(=O)(=O)c2ccc3c(c2)CCC(=O)N3CC(=O)Nc2ccccc2)CC1	-2
COc1ccc(-c2csc(NC(=O)c3ccccc3C)n2)cc1	-7
Cc1ccc(C)c(-c2coc(-c3ccc(NC(=O)C4CCCCC4)cc3)n2)c1	-41
O=C(NC(=S)Nc1ccc(S(=O)(=O)N2CCOCC2)cc1)c1cccs1	7
Cc1cccc(-c2nnc(-c3nc(N4CCOCC4)c4ccccc4n3)o2)c1	i
CCOC(=O)c1c(CSC2CCCCC2)oc2ccc(O)cc12	-104*
CSCCC(NC(=O)c1c2c(nn1C)CCCC2)c1cc(=O)[nH]c(-c2cccnc2)n1 (stereo not given)	-20
CCn1cc(CN2CCN(C(=O)c3ccnc(N4CCOCC4)c3)CC2)c(C)n1	14
O=C(O)CCn1c(=O)sc2ccccc21	7
COC(=O)[C@@H]1C[C@H](NC(=O)c2cc3sccc3[nH]2)CN1C	20
CSc1ssc(=Nc2ccc(F)c(F)c2)c1-c1ccccc1	-71*
NC(=O)N/N=C/c1ccc([N+](=O)[O-])o1	-73*!
COc1ccc2c(c1)NC1(CCN(C(=O)CCC3CCCC3)CC1)c1cccn1-2	-35
COCCN1CCOCC2(CCC(CNC(=O)c3ccnnc3)O2)C1 (stereo not given)	-7
SMILES	Tgondii IFNg
Cc1cccc(Cn2c3c(ccc2=O)CCN(C)CC3)n1	-2
Cc1nc(OCC(=O)Nc2cc(Cl)ccc2Cl)c2ccccc2n1	-10
CCOC(=O)c1ccc(Nc2nc3nonc3nc2NCc2ccco2)cc1	-102*
CCN1c2cc(C)ccc2-n2cccc2C12CCN(C(=O)Nc1ccc(C)c(Cl)c1)CC2	5
Cc1ccccc1Cn1cccc1CNS(=O)(=O)c1ccc2c(c1)CCC(=O)N2	50
COc1cccc(CC(=O)N2CCc3nc(-c4ccc(F)cc4)nc(C)c3CC2)c1	-6
Nc1nc(Cl)nc2c1ncn2[C@H]1C[C@H](O)[C@@H](CO)O1	-73*!
Cc1ccc(C(=O)N(Cc2ccccn2)CC2CCCO2)cc1N1CCOCC1 (stereo not given)	19
CN[C@H](C(=O)N[C@H](C(=O)N(C)[C@H](/C=C(\C)C(=O)O)C(C)C)C(C)(C)C)C(C)(C)c1ccccc1	-71*
CC(C)S(=O)(=O)N1CCC(Cc2nn(C)c(=O)n2-c2ccccc2)CC1	-30
COc1ccc(-c2cc(N)n(C)n2)cc1	111
c1ccc(N/N=C2/CCCc3nonc32)cc1	40
COc1cccc(CC(=O)N2CCC3(CC2)Nc2ccc(Cl)cc2-n2cccc23)c1	29
COc1ccccc1NC(=O)N1C[C@@H](O)COC[C@H]2O[C@H](CC(=O)N3CCC(Cc4ccccc4)CC3)CC[C@@H]21	-9
O=C(O)COCC(=O)NCc1ccco1	17
CCOc1cccc(CNC(=O)c2c(O)c3cccnc3n(-c3cccc(F)c3)c2=O)c1	94
Cc1cc(C)c(NC(=O)c2cc3ccccc3c(=O)s2)c(-c2cc(C)[nH]n2)c1	8
Cc1[nH]n2c(=O)c3c(nc2c1-c1cccs1)CCC3	-11
COc1cc(C(=O)Nc2ccccc2-c2nc3ccccc3s2)cc(OC)c1OC	-90*
Cc1oc(-c2ccc(NC(=O)c3cccc(Cl)c3)cc2)nc1Cn1cccn1	-33
Cc1cc(Cc2c(F)cccc2F)cc(C2CCN(C(=O)CC3CCCCO3)CC2)n1 (stereo not given)	-20
COc1ccc(C)cc1-c1ccc(C(N)=O)cn1	9
Cc1cccc(N2CCN(C(=O)c3ccc(-c4csc(C5CC5)n4)cc3)CC2)c1C	13
COc1cccc(Nc2nc(-c3ccncc3)nc3c2CN(C(=O)OC(C)(C)C)CC3)c1	-75*
COc1ccc(-c2c(C)c3ccc(OCC(C)=O)cc3oc2=O)cc1	202
SMILES	Tgondii IFNg
Cn1ccnc1C(NC(=O)c1cn2c(n1)CNCC2)C1CC1 (stereo not given)	6
Cc1ccc2c(c1C)-n1cccc1C1(CCN(C(=O)c3cccc(Br)c3)CC1)N2	30
N#C/C(=C/c1ccc(O)c(O)c1)C(=O)NCc1ccccc1	-3
CCOc1ncccc1C(=O)CC(=O)OC	-27
CC(C)OCCCNC(=O)c1nc(-c2ccc(Cl)cc2)n2c1CCCCC2	-47
O=C1CC(c2ccsc2)c2cc3cn[nH]c3cc2N1 (stereo not given)	1
CCN(CC)S(=O)(=O)c1ccc2oc3ccc(S(=O)(=O)N(CC)CC)cc3c2c1	-8
COCC1c2nnn(C)c2CCN1C(=O)Cc1cccc(F)c1 (stereo not given)	4
Cc1cc(C(=O)N2CC(C(=O)NCC3CC3)C3(CCOCC3)C2)c(C)o1 (stereo not given)	1
O=c1c(O)c(-c2ccc(O)c(O)c2)oc2cc(O)cc(O)c12	-78*!
Cc1ccc(C)c(-c2coc(-c3ccc(NC(=O)Nc4ccc(F)cc4)cc3)n2)c1	-17
Cc1[nH]n2c(=O)cc(CSc3nnnn3-c3ccccc3)nc2c1-c1ccc(F)cc1	-93*
Cc1nnsc1C(=O)N1CCCC(c2ccc(C(=O)Nc3ccc(F)cc3)cn2)C1 (stereo not given)	6
CC(C)c1ccc(NC(=O)Cn2ncc3c(N4CCN(c5ccccn5)CC4)ncnc32)cc1	-43
Cc1nn(-c2ccccc2)nc1C(=O)Nc1ccc2c(c1)OCCO2	7
c1ccc(SSc2ccccc2)cc1	10
CCN=C1SC(C(=O)Nc2ccc(C(=O)O)cc2)CC(=O)N1CC (stereo not given)	12
S=C(NCCc1ccccn1)NC1CC2CCC1C2 (stereo not given)	62
COCCN1CCC2(CCCN(Cc3nccn3C)C2)C1=O (stereo not given)	-7
CSCC1CN(/N=C/c2ccc([N+](=O)[O-])o2)C(=O)O1 (stereo not given)	14
C[C@@H]1CN(Cc2ccccc2F)CCN1CC(=O)Nc1ccc(N2CCCCCC2)cc1	444
C[C@@H]1CN([C@H](C)CO)C(=O)CCCn2nncc2CO[C@H]1CN(C)Cc1cccc2c1OCCCO2	-88*
CN1C(C)(C)CC(Nc2nc(-c3ccccn3)nc3c2CCNC3)CC1(C)C	-4
